Results from PubChem BioAssay AID2716 (Broad Institute, 2010).
Hit rate of the full screen: of about 320,000 compounds, about 3,300 (1%) were called active. This is one part of a sample in which actives are shown more often than they occur.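 Rule for the calls: active = every valid replicate shows activation above 250% relative to neutral control wells; inactive = the rest, any valid replicate at or below 250%.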

Experiment: yeast Mot1-301 growth rescue at high temperature, primary screen, SUMOylation pathway inhibitor project, S. cerevisiae, ATP luminescence, 38.5C (AID 2716);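 note: OY570 slx delta 5 strain wells were the positive control but not used for scaling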
Conditions: S. cerevisiae Mot1-301 growth rescue, at 18.8 µM, active compounds read high, percent above DMSO median, 100 means doubled
With COc1ccc(C(=O)N/N=C2\CCS(=O)(=O)c3ccc(F)cc32)cc1OC the growth rescue was -16.6% (inactive). With CCOC(=O)C1CCCN(C(=O)c2ccc(C)c(S(=O)(=O)N3CCCCC3)c2)C1 (stereo unspecified) the growth rescue was -5.7% (inactive). For CC(=O)c1cc(CN2CCC(n3nccc3NC(=O)c3ccccc3Cl)CC2)cs1, the growth rescue was 13.8% (inactive). For COc1ccc(-c2cn(-c3ccc(C)cc3)c(=O)n2CC(=O)Nc2ccc(OC)c(OC)c2)cc1, the growth rescue was 737% (active). In the case of O=C(CNC(=O)c1ccco1)NNC(=O)c1ccc(Br)cc1, the growth rescue was 19.3% (inactive). In the case of CCOc1cc(/C=N/NC(=O)c2cc(-c3ccccc3)nc3ccccc23)ccc1O, the growth rescue was 15.1% (inactive). In the case of NC(=O)C1(C(N)=O)OC1c1ccc(Cl)cc1Cl (stereo unspecified), the growth rescue was -6.75% (inactive). For Cc1cccc(NC(=O)CCn2c(=O)oc3ccccc32)c1, the growth rescue was -12.1% (inactive). For C/C(CC(C)C)=N\Oc1nc(C)cc(C)n1, the growth rescue was -10.5% (inactive). In the case of CC(C)(C)Oc1ccccc1Nc1nc(NCCO)nc(N2CCCC2)n1, the growth rescue was 8.32% (inactive). In the case of C[C@H](CO)N1C[C@H](C)[C@H](CN(C)CC2CC2)Oc2ccc(NC(=O)CCN3CCOCC3)cc2C1=O, the growth rescue was -13.9% (inactive). In the case of CC(CNc1ccc([N+](=O)[O-])c2cccnc12)Nc1c([N+](=O)[O-])cc(C(F)(F)F)cc1[N+](=O)[O-] (stereo unspecified), the growth rescue was 469% (inactive). For COc1ccc(NC(=O)Cn2c(-c3ccc(OC)cc3)cn(-c3ccc(C)cc3)c2=O)cc1, the growth rescue was 259% (inactive). For Cc1ccc(NC(=O)Nc2cccc(C(F)(F)F)c2)nc1, the growth rescue was 471% (active). For S=C(Nc1cccc(Cl)c1)Nc1ccc2c(c1)OCCO2, the growth rescue was -16% (inactive). In the case of COC(=O)c1ccc(C(NC(=O)OCc2ccccc2)/C(F)=C/[C@@H](C)C(=O)O)cc1 (stereo partly specified), the growth rescue was -2.48% (inactive). For COC(=O)c1scc(C)c1NC(=O)CSc1ccc(Cl)cc1, the growth rescue was -2.32% (inactive). In the case of Cc1cccc(N(CC(=O)Nc2ccc(-c3nc4ccc(C)cc4s3)cc2)S(C)(=O)=O)c1, the growth rescue was -4.14% (inactive). In the case of CC(=O)c1ccc(S(=O)(=O)N2CCC(Oc3ccc(-n4cnnn4)cc3)CC2)cc1, the growth rescue was -5.14% (inactive). With Cc1cn(C2C=CC(CO)O2)c(=O)[nH]c1=O (stereo unspecified) the growth rescue was -3.98% (inactive). For CCOc1ncccc1C(=O)Nc1ccc2c(c1)OCCO2, the growth rescue was 6.77% (inactive). For CN1CCN(C(=O)c2ccc(-c3ccc(Br)cc3)o2)CC1, the growth rescue was 14% (inactive). With COc1ccc(C(C#N)(CC(=O)O)c2cnccn2)cc1OC (stereo unspecified) the growth rescue was -15.4% (inactive). For O=C(c1ccccc1)N1CCN(C(=O)c2cc3nc(-c4ccccc4)cc(C(F)(F)F)n3n2)CC1, the growth rescue was -13.8% (inactive). In the case of Cc1cc(C)cc(Oc2nc3c(C)cccn3c(=O)c2/C=C(\C#N)C(=O)NC2CCS(=O)(=O)C2)c1 (stereo unspecified), the growth rescue was -14% (inactive). In the case of CCC(CC)c1nnc(NC(=O)C2CCN(C(=O)c3ccco3)CC2)s1, the growth rescue was -12.8% (inactive). In the case of CC(=O)Oc1ccccc1C1=NN(C(C)=O)C(c2ccccc2)C1 (stereo unspecified), the growth rescue was -0.218% (inactive). In the case of COc1ccc(NC(=O)CSc2nnc(-c3cccs3)n2Cc2ccco2)cc1OC, the growth rescue was 22.9% (inactive). In the case of CC(=C/c1ccccc1)/C=N/NC(=O)c1cc(C)oc1C, the growth rescue was 2.01% (inactive). In the case of O=C1CC2(CCN(C(=O)COc3ccc(F)cc3)CC2)Oc2ccccc21, the growth rescue was 269% (active). For COc1ccc(CCNC(=O)CC2SC(=Nc3cc(C)cc(C)c3)NC2=O)cc1OC (stereo unspecified), the growth rescue was 308% (inactive). For COc1ccc([N+](=O)[O-])cc1N(CC(=O)Nc1ccccc1C(=O)N1CCOCC1)S(C)(=O)=O, the growth rescue was -10.4% (inactive). With COc1ccc(CCNC(=O)COC(=O)C2CC2C)cc1 (stereo unspecified) the growth rescue was 4.29% (inactive). For Cc1ccc(N(C(=O)c2ccc(S(=O)(=O)N(C)C)cc2)C2C=CS(=O)(=O)C2)cc1 (stereo unspecified), the growth rescue was -4.36% (inactive). For [O-][n+]1ccc(OCc2ccccc2)cc1, the growth rescue was -10% (inactive). For COc1ccccc1NS(=O)(=O)c1ccc(C)c(C(=O)NNC(=O)c2csc(N3CCOCC3)n2)c1, the growth rescue was 6.56% (inactive). With COC(=O)c1cc(NC2c3ccccc3C(=O)N2c2ccc(Cl)cn2)cc(C(=O)OC)c1 (stereo unspecified) the growth rescue was -1.41% (inactive). For CC(C)(C)c1cc(C(=O)NN)n(Cc2ccc(Cl)cc2Cl)n1, the growth rescue was 207% (inactive). With COc1ccc(OCCC(=O)c2ccc(OC)cc2)cc1 the growth rescue was 614% (active). For O=C(NCc1ccccc1Cl)C(=O)NCC1CCCN1S(=O)(=O)c1cccs1 (stereo unspecified), the growth rescue was 454% (active). For COCCNC(=O)C(c1ccc(C)cc1)N(C(=O)CCC(=O)Nc1ccccn1)c1cccc(C)c1 (stereo unspecified), the growth rescue was 451% (active). With Cc1sc2ncnc(Sc3nc4ccccc4s3)c2c1C the growth rescue was 512% (active). In the case of COc1ccc(NC(=O)COC(=O)Cn2c(C)nc3ccccc32)cc1OC, the growth rescue was -5.7% (inactive). In the case of O=C(COC(=O)c1ccc(F)cc1)NCCCc1ccccc1, the growth rescue was -3.97% (inactive). With Cn1c(C(=O)NCCc2ccsc2)cc2c(=O)n(C)c3ccccc3c21 the growth rescue was 385% (active). With CCOc1cnc(-c2c(-c3ccccc3Cl)noc2C)o1 the growth rescue was 675% (active). With CCCCc1cc(=O)oc2cc(C)cc(OCc3nn[nH]n3)c12 the growth rescue was 64.1% (inactive). For Cc1c(Br)cc(C(=O)N2CCCCCC2)c(C)c1C, the growth rescue was 15.2% (inactive). In the case of CCCCNC(=O)CSc1nc2n[nH]c(C)c2c(=N)n1-c1cccc(Cl)c1C, the growth rescue was -7.38% (inactive). With Cc1cccc(C)c1NC(=O)N1CC(C)OC(C)C1 (stereo unspecified) the growth rescue was -5.77% (inactive). In the case of COc1ccc(CNS(=O)(=O)c2ccc(NC(=O)N3CCCCC3)cc2)cc1, the growth rescue was 1.4% (inactive). With O=C(O)CCCCCCCCCC[n+]1ccccc1 the growth rescue was 17.1% (inactive). For COc1ccc(/C(C)=N/NC(=O)CCC(=O)Nc2ccc(Cl)cc2Cl)c(OC)c1, the growth rescue was 28.5% (inactive). In the case of COc1cc(NC(=O)CN(C)S(=O)(=O)c2ccc3nc(C)sc3c2)cc(OC)c1, the growth rescue was -12.8% (inactive). In the case of O=C1CCC(=O)N1CCOP1(=O)COc2ccccc2OC1, the growth rescue was 402% (active). In the case of COc1ccc(C2CC(=O)Nc3sc(=N)c4c(N)c(C#N)c(N)nc4c32)cc1OC (stereo unspecified), the growth rescue was -31.5% (inactive). With Cc1ccc([C@@H]2CC=C(C(=O)O)[C@H](c3cccc(Cl)c3)N2S(=O)(=O)c2ccc(C)cc2)cc1 the growth rescue was 24.4% (inactive). For O=C(CP(=O)(c1ccccc1)c1ccccc1)N1CCOCC1, the growth rescue was 634% (active). For Cc1cc(C(=O)N/N=C\C(Br)=C\c2ccccc2)c(C)o1, the growth rescue was 558% (active). In the case of CCc1noc(C)c1C(=O)Oc1ccc(N(C)S(=O)(=O)c2ccc(C)c(C)c2)cc1, the growth rescue was -5.53% (inactive). In the case of CN(CCc1ccccc1)c1ccc([N+](=O)[O-])cn1, the growth rescue was 9.85% (inactive). For CCCc1cc(=S)n2c([nH]c3ccccc32)c1C#N, the growth rescue was 490% (active). In the case of CCOC(=O)COc1ccc([N+](=O)[O-])cc1, the growth rescue was 319% (inactive). For CN(C)/C(CN1CCCCC1)=C1\N=C(c2ccccc2)OC1=O, the growth rescue was 1740% (active). In the case of CCOc1ccc(N(CC)S(=O)(=O)c2cccc3nsnc23)cc1, the growth rescue was 487% (active). With COc1ccc(N2CCN(C(=O)c3ccccc3NC(=O)C3=C(C)OCCS3)CC2)cc1 the growth rescue was 46.6% (inactive). With COc1ccc(OC)c(NC(=O)COC(=O)Cc2ccsc2)c1 the growth rescue was 24.6% (inactive). With COc1ccc(S(=O)(=O)NC(C)C(=O)Nc2cccc([N+](=O)[O-])c2)cc1 (stereo unspecified) the growth rescue was -16.6% (inactive). In the case of CNC(=O)/C(C#N)=C/c1c(F)cccc1Cl, the growth rescue was -36.4% (inactive). With Cc1ccc(F)c(NC(=O)CCc2ccccc2)c1 the growth rescue was -0.553% (inactive). In the case of COC(=O)C1C(=O)CC(C)(O)C(C(=O)OC)C1c1ccc2c(c1)OCO2 (stereo unspecified), the growth rescue was -11.2% (inactive). For CCc1ccccc1NC1c2ccccc2C(=O)N1c1cccnc1 (stereo unspecified), the growth rescue was 462% (active). For COC(=O)c1ccc(COc2cc([N+](=O)[O-])cc3cccnc23)cc1, the growth rescue was -14.7% (inactive). In the case of CC1(C)Cc2c(sc(NC(=O)C(=O)NCC3CCCO3)c2C(=O)O)CO1 (stereo unspecified), the growth rescue was -46.3% (inactive). With Fc1ccc2cnc(-c3ccccc3)cc2c1 the growth rescue was 110% (inactive). With Cc1ccc(S(=O)(=O)N(CC(=O)NCCSC2CCCCC2)c2ccccc2F)cc1 the growth rescue was 1.9% (inactive). For N#CC1=C(N)Oc2n[nH]c(CSc3ccccc3)c2C12C(=O)Nc1ccccc12 (stereo unspecified), the growth rescue was 564% (active). With Cc1ccc(Nc2cc(C)nc3c(C)ccc([N+](=O)[O-])c23)cc1 the growth rescue was 888% (active). For O=C(Nc1ccccn1)C1CCN(S(=O)(=O)c2ccc3c(c2)OCCO3)CC1, the growth rescue was -4.76% (inactive). In the case of Cc1ccc(NC(=O)CCC(=O)N/N=C/c2ccco2)c(C)c1, the growth rescue was -4.26% (inactive). With CCN1CCN(C(=O)N(Cc2ccc(Cl)cc2)S(=O)(=O)c2ccc(C)cc2)CC1 the growth rescue was 2.05% (inactive). In the case of CO/N=C(/CS(=O)(=O)c1ccc(Br)cc1)c1ccc(OC)cc1, the growth rescue was -7.59% (inactive). In the case of Nc1c(-c2cccc(Cl)c2)cnn1-c1cccc([N+](=O)[O-])c1, the growth rescue was 0.816% (inactive). With Cc1cccc(C)c1NC(=O)C(Cl)C(=O)c1ccccc1 (stereo unspecified) the growth rescue was 474% (active). For COc1cc(C2C(C#N)=C(N)Oc3n[nH]c(-c4ccccn4)c32)cc(OC)c1OC (stereo unspecified), the growth rescue was -11.1% (inactive). In the case of COc1ccc(N2CCN(C(=O)COC(=O)c3cccc(S(=O)(=O)Nc4ccccc4OC)c3)CC2)cc1, the growth rescue was -0.984% (inactive). In the case of COc1ccc(OC)c(-n2cc3c(=O)n(C)c(=O)n(C)c3c2)c1, the growth rescue was 2.1% (inactive). In the case of O=C(Nn1cnnc1)c1cc(Cl)ccc1Cl, the growth rescue was 4.55% (inactive). In the case of COc1ccc(C(=O)NCC2CCCN2S(=O)(=O)c2cccs2)cc1OC (stereo unspecified), the growth rescue was 134% (inactive). With O=C(NCCc1nnc2ccc(SCC(=O)N3CCOCC3)nn12)c1ccccc1 the growth rescue was -18.2% (inactive). With Cc1ccc(OCCC(=O)Nc2ccc(S(=O)(=O)Nc3nccs3)cc2)cc1 the growth rescue was -18.7% (inactive).
